High-throughput results deposited in PubChem BioAssay by National Center for Advancing Translational Sciences (NCATS).
nsP2pro primary – CHIKV nsP2 protease inhibition, primary qHTS. FRET peptide cleavage, nsP2pro, fluorescence 1 h. Potency, µM (top dose mostly 24.9 µM), hits mostly inhibitors. actives 1.1% (n = 31,000); further: nearly all actives have a fitted effect of over 60% in size
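FRET cleavage of 2.5 uM peptide 2 by 150 nM CHIKV protease domain at pH 8.0 (Tris, Tween 20). Compounds at 7 concentrations (up to 25 uM) preincubated 15 min. Fluorescence read after 1 h at room temperature.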
CHIKV nsP2 cell – inhibits CHIKV nsP2 protease in cells; actives 10% (n = 450); shares compounds with nsP2pro primary; AID 1964100; Potency, µM (titrated, usually from 51.1 µM), hits mostly inhibitors; cell-based CHIKV nsP2 protease reporter assay; further: nearly all actives have a fitted effect of over 70% in size
NSP2 full ctr – inhibits full-length CHIKV NSP2 enzyme; shares compounds with nsP2pro primary; Full-length CHIKV NSP2 protease enzymatic counterscreen; Potency, µM (doses to about 50.7 µM), hits mostly inhibitors; actives 39% (n = 410); AID 1964101; further: nearly all actives have a fitted effect of over 65% in size
Furin counterscr – selectivity counter-screen for CHIKV nsP2 protease inhibitors: human furin. Recombinant human furin enzymatic counterscreen, fluorogenic substrate. Potency, µM (highest dose often 50.6 µM), hits mostly inhibitors. AID 1964102. actives 6% (n = 410). shares compounds with nsP2pro primary
nsP2 NS23 pep – blocks CHIKV nsP2 protease cleavage of endogenous NS2/3 peptide | shares compounds with nsP2pro primary | Purified CHIKV nsP2 protease, endogenous NS2/3 peptide cleavage | Potency, µM (series often up to 51 µM), usual class: inhibitors | actives 34% (n = 410) | AID 1964103; further: nearly all actives have a fitted effect of over 55% in size
Papain cs – selectivity counter-screen for CHIKV nsP2 protease inhibitors: papain | shares compounds with nsP2pro primary | purified papain protease activity, enzymatic inhibition | actives 5% (n = 410) | Potency, µM (titrated, usually from 51 µM), actives largely listed as inhibitors
Target sequence (P00784 whole entry, looked up): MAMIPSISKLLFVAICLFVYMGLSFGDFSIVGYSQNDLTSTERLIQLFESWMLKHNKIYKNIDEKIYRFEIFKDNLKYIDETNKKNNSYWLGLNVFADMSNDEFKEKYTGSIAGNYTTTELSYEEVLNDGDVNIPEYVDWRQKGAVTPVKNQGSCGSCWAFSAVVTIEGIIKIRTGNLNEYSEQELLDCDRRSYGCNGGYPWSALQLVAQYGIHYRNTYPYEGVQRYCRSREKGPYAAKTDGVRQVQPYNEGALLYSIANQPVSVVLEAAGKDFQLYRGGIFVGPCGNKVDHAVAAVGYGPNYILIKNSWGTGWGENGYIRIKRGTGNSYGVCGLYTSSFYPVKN
nsP2pro confirm – CHIKV nsP2 protease inhibition, confirmatory qHTS; AID 1964105; CHIKV nsP2 protease enzymatic activity, qHTS; actives 43% (n = 410); shares compounds with nsP2pro primary; Potency, µM (highest dose often 25.5 µM), actives largely listed as inhibitors; further: nearly all actives have a fitted effect of over 75% in size
HCV NS3 counter – HCV NS3/4A protease inhibition, counterscreen. actives 20% (n = 410). shares compounds with nsP2pro primary. HCV NS3/4A protease biochemical counterscreen. AID 1964106. Potency, µM (titrated, usually from 50.9 µM), actives largely listed as inhibitors; further: nearly all actives have a fitted effect of over 55% in size
A number is an active result; 0 = inactive; ? = inconclusive; ! = repeats disagree; [ ] = another dose, or the depositor's remark. The entries come from a sample that favours hits as a whole. The call rests on the fitted dose curve.

SMILES | nsP2pro primary | others
COC(=O)C1=C(C)NC(C)=C(C(=O)OC(C)C)C1c1cccc2nonc12 (stereo not drawn) | 0
Cc1ccc(-n2c(C)cc(-c3nnc4n3CCCCC4)c2C)cc1 | ? | CHIKV nsP2 cell=21µM;NSP2 full ctr=?;Furin counterscr=0;nsP2 NS23 pep=?;Papain cs=0;nsP2pro confirm=?;HCV NS3 counter=?
C=C1C[C@]23C[C@H]1CC[C@H]2[C@@]1(C)CCC[C@@]2(C)C(=O)O[C@@H]([C@@H]3O)[C@@H]12 | 0
CNS(=O)(=O)Cc1ccc2[nH]cc(CCN(C)C)c2c1 | 0
CCN(CC)Cc1ccc(C(=O)N(CCc2ccccc2OC)[C@@H]2CCNC2)cc1 | ? | CHIKV nsP2 cell=0;NSP2 full ctr=6.34µM;Furin counterscr=0;nsP2 NS23 pep=0;Papain cs=0;nsP2pro confirm=?;HCV NS3 counter=?
CCCC(=O)N1CCC(N2C(=O)N(Cc3cccnc3)CC23CCOC3)CC1 (stereo not drawn) | 0
CCOC(=O)c1c(C)[nH]c(CCC(=O)Nc2ccccc2C(F)(F)F)c1C | 0
COC(=O)C#Cc1ccc([N+](=O)[O-])cc1 | 0.99µM | CHIKV nsP2 cell=?;NSP2 full ctr=1.2µM;Furin counterscr=0;nsP2 NS23 pep=2.9µM;Papain cs=0;nsP2pro confirm=0.56µM;HCV NS3 counter=0
CCCCS(=O)c1sc2nc(-c3cccs3)cc(-c3ccccc3)c2c1N (stereo not drawn) | 7µM | CHIKV nsP2 cell=0;NSP2 full ctr=0;Furin counterscr=0;nsP2 NS23 pep=0;Papain cs=?;nsP2pro confirm=14.2µM;HCV NS3 counter=0
CC(c1c[nH]c2ccccc12)C(O)C(=O)O (stereo not drawn) | 0
CCCN(C)c1ncnc2ccc(-c3ccc4c(c3)OCO4)cc12 | 0
Cc1[nH]c2ccccc2c1CC(=O)NCc1ccccc1-n1cncn1 | 0
Cc1cc(C)nc(NC(=S)N2CCN(c3ccc4nsnc4c3)CC2)c1 | 3.2µM | CHIKV nsP2 cell=16µM;NSP2 full ctr=7.3µM;Furin counterscr=0;nsP2 NS23 pep=12µM;Papain cs=0;nsP2pro confirm=9µM;HCV NS3 counter=?
Cc1cccc(C(=O)Nc2cc3c(cc2N2CCCCC2)n(C)c(=O)n3C)c1 | 0
CCCCCCO[C@@H](C)c1cccc(-c2csc(NC(=O)c3cc(Cl)c(/C=C(\C)C(=O)O)c(Cl)c3)n2)c1OC | 0
COc1ccc(-c2ccc3cc(C(=O)O)ccc3c2)cc1C12CC3CC(CC(C3)C1)C2 | 0
CC[C@H]1C2C[C@H]3[C@@H]4N(C)c5ccccc5[C@@]45C[C@H](C2[C@H]5O)N3[C@@H]1O (stereo partly drawn) | 0
C=C(CO)C(=O)O[C@H]1CC(=C)[C@@H]2C[C@H](O)C(=C)[C@@H]2[C@H]2OC(=O)C(=C)[C@@H]21 | 0
CN1CCCC2(C1)CN(C)c1ccc(C(=O)NCC3CCCCC3)cc12 (stereo not drawn) | 0
COC(=O)c1c(NC(=O)CCCOc2cccc(C)c2)sc2c1CCC2 | 0
O=C(c1cc(-c2ccco2)[nH]n1)N1CCSC(c2cc(F)ccc2F)CC1 (stereo not drawn) | 3.2µM | CHIKV nsP2 cell=0;NSP2 full ctr=5.8µM;Furin counterscr=0;nsP2 NS23 pep=?;Papain cs=0;nsP2pro confirm=9µM;HCV NS3 counter=16µM
O=C(Nc1nc2cc(C(F)(F)F)ccc2s1)c1ccc(-c2cccc([N+](=O)[O-])c2)o1 | 0
Cc1ccc2nc3sc(C(=O)N4CCC(C(N)=O)CC4)cc3cc2c1 | 0
CCn1ccnc1CNC(=O)c1cc(OC)ccc1OC1CCN(C(=O)C2CC2)CC1 | 0
Cc1ccc(CNC(=O)c2nc(SCc3ccc(F)cc3)ncc2Cl)cc1 | 0
SMILES | nsP2pro primary | others
N[C@@H](Cc1ccc(O)c(O)c1)C(=O)O | 0[0.199 µM]
Cc1cc(C)nc(NC(=S)N2CCN(c3ccc(F)c(Cl)c3)CC2)c1 | 0
O=C(NCc1nc(-c2cccc(F)c2)c(-c2ccccn2)[nH]1)C1CCOC1 (stereo not drawn) | 0
N#Cc1ccc(-c2csc(NN=C3CCCC3)n2)cc1 | 0
CN(C)CCc1c[nH]c2ccc(CS(=O)(=O)N3CCCC3)cc12 | 0
N#Cc1ccc(CSc2nc3ncc(Br)cc3[nH]2)cc1 | 0
O=C(O)C1=NOC2CN(Cc3cscn3)CC12 (stereo not drawn) | 0
COc1cccc(C(=O)N2CCCN(CCn3nc4n(c3=O)CCCC4)CC2)c1 | 0
C=CC(=O)N1C/C(=C\c2ccc([N+](=O)[O-])cc2)C(=O)/C(=C/c2ccc([N+](=O)[O-])cc2)C1 | 3.5µM! | CHIKV nsP2 cell=?;NSP2 full ctr=?;Furin counterscr=0;nsP2 NS23 pep=2.9µM;Papain cs=0;nsP2pro confirm=?;HCV NS3 counter=0
Cc1cc(C)nc(NC(=S)N2CCN(c3cnc4nccn4c3)CC2)c1 | 0
CCN1CCC(=C2c3ccccc3CCc3ccccc32)C1C (stereo not drawn) | 0
C=C1C(=O)O[C@H]2C1[C@H](OC(=O)/C(=C/CO)COC(=O)/C(C)=C/CO)CC(=C)[C@@H]1CC(=O)[C@@H](C)[C@@H]12 (stereo partly drawn) | 1.21µM | CHIKV nsP2 cell=?;NSP2 full ctr=1.79µM;Furin counterscr=0;nsP2 NS23 pep=3.57µM;Papain cs=0;nsP2pro confirm=0.873µM;HCV NS3 counter=?
CCOc1ccc(/C=C/C(=O)Nc2sc3c(c2C(=O)OC)C(C(=O)OC)CC3)cc1 (stereo not drawn) | 2.75µM | CHIKV nsP2 cell=0;NSP2 full ctr=?;Furin counterscr=0;nsP2 NS23 pep=4.72µM;Papain cs=0;nsP2pro confirm=3.65µM;HCV NS3 counter=0
COC(=O)C[C@H]1C(C)(C)[C@H](OC(=O)C(C)C)C2CC3=C4CC(=O)O[C@@H](c5ccoc5)[C@]4(C)CCC3[C@@]1(C)C2=O (stereo partly drawn) | 0
CN(C)CCc1c[nH]c2ccc(C[C@H]3COC(=O)N3)cc12 | ? | CHIKV nsP2 cell=0;NSP2 full ctr=0;Furin counterscr=0;nsP2 NS23 pep=0;Papain cs=0;nsP2pro confirm=?;HCV NS3 counter=0
CC1(COc2ccc(N3CCC(Oc4ccc(OC(F)(F)F)cc4)CC3)cc2)Cn2cc([N+](=O)[O-])nc2O1 (stereo not drawn) | 0
COc1ccc2c(O[C@@H]3C[C@H]4C(=O)N[C@]5(C(=O)O)C[C@H]5/C=C\CCCCC[C@H](NC(=O)OC5CCCC5)C(=O)N4C3)cc(-c3csc(NC(C)C)n3)nc2c1 | 0
CC(C)CCN1CC2ON=C(C(=O)O)C2C1 (stereo not drawn) | 0
Cc1ccc(-c2nc3cccc(C)n3c2Nc2ccc3c(c2)OCO3)o1 | 0 | CHIKV nsP2 cell=0;NSP2 full ctr=0;Furin counterscr=0;nsP2 NS23 pep=0;Papain cs=0;nsP2pro confirm=0;HCV NS3 counter=0
COc1ccccc1C(c1c(O)cc(C)n(Cc2ccco2)c1=O)N1CCCCC1 (stereo not drawn) | 0
CC1=C(C(=O)NCc2ccccc2)C(c2ccccc2Br)N=C(Nc2nc3ccccc3o2)N1 (stereo not drawn) | 0
CC(C)=CCCC1(C)C=Cc2c(c(C)cc3c2[nH]c2ccccc23)O1 (stereo not drawn) | 0
FC(F)(F)c1cccc(CSc2nc3ncc(Br)cc3[nH]2)c1 | 0
CC(C)N1C[C@@H](CO)[C@H](c2nc(-c3cccnc3)no2)C1 | 0
Fc1ccc(-c2ccc(Nc3nc(-c4ccncc4)nc4ccccc34)cc2F)cc1 | 0
C=C1C[C@]23C[C@@]1(O)CC[C@H]2[C@@]12C=C[C@H](O)[C@@](C)(C(=O)O1)[C@H]2[C@@H]3C(=O)O | 0
Cc1cc(C)cc(NC(=O)c2cnn(-c3ccc(C)c(C)c3)c2C2CCNCC2)c1 | 0
Oc1ccc(CNc2ccccc2Cl)c2cccnc12 | 0
CN(CC(O)CO)C(=O)c1c(I)c(NC(=O)C(CO)CO)c(I)c(C(=O)N(C)CC(O)CO)c1I (stereo not drawn) | 0
